Screens (PubChem BioAssay)
Integrin act MD: activates integrin-mediated alleviation for muscular dystrophy; alpha7betagal myoblasts, beta-gal FDG fluorescence, 48 h; Potency, µM (doses to about 38.3 µM), actives largely listed as activators; hit rate 0.064% among 350,000; note: nearly all actives have a fitted effect of over 60% in size
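Alpha7betagal+/- myoblasts (passage 13) were plated 16-24 hr, then exposed to compounds (1:260 dilution of DMSO stock) for 48 hours at 37C. After MPER lysis, β-galactosidase reporter activity was read as FDG fluorescence (ex 480/em 540) after 30 minutes.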
BCR signal inh: chronic active BCR signaling inhibition; hit rate 0.05% among 340,000; ABC-DLBCL IkBa-CBG/CBR reporter, luminescence ratio, 4 h; AID 493014; Potency, µM (series often up to 46.1 µM), most hits filed as inhibitors; active = well fitted inhibition curve with a large enough effect in the signal ratio, with a control signal flat, not every such curve was filed as active; inconclusive = small, poorly fitted or top-dose-only effect, or effect the other way, or a change in a side signal; the % refers to the signal ratio
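TMD8 ABC-DLBCL cells carrying doxycycline-inducible green luciferase fused to IkappaBalpha plus unfused red luciferase were exposed to compounds (up to 46 uM) for 4 hrs at 37C. Activity came from the overlap-corrected green/red luminescence ratio.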
Nrf2 ARE act: activates Nrf2 signaling | hit rate 0.31% among 410,000 | Potency, µM (series often up to 46.1 µM), most hits filed as activators | AREc32 ARE-luciferase reporter (MCF7-derived line), luminescence, 24 h | AID 624171; note: nearly all actives have a fitted effect of over 65% in size
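For detection, Steady-Glo was added and plates sat 30 min at RT; before that, AREc32_Fluc cells grown overnight in OPTI-MEM/5% FBS had been treated with 23 nL compound for 24 hr at 37 deg C.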
IL-2 act: IL-2 activation; AID 652025; IL-2 activation reporter assay, cell-based qHTS; stimulated with anti-CD3/CD4/CD28 beads; in transgenic mouse T cells; activation, % (series mostly up to about 46 µM); hit rate 0.065% among 360,000; in the data active = activation above about 50%; inconclusive = mostly about 30% to 49%
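EGFP and DsRed fluorescence is measured by plate cytometry in unstimulated transgenic mouse T cells exposed to compound for 60 minutes, then stimulated 18 hours at 37 degrees C with anti-CD3/anti-CD4 beads plus anti-CD28.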
N370S GC mod: N370S glucocerebrosidase modulation, Gaucher chaperone candidate. AID 2101. Potency, µM (doses to about 59.4 µM), usual class: inhibitors. hit rate 0.092% among 330,000. N370S GC spleen homogenate, 4MU-glucoside fluorescence
BRCA1 expr up: BRCA1 expression activation | MCF7-BRCA1-FFLuc reporter, luminescence, 48 h; response scale: scaled: vehicle 0%, 10 µM genistein 100% | AID 624202 | Potency, µM (highest dose often 46.1 µM), most hits filed as activators | hit rate 1.1% among 380,000; note: nearly all actives have a fitted effect of over 80% in size
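48 h compound treatment of MCF7-BRCA1-FFLuc cells (phenol-red free MEM, 37 °C), then 15 min with luciferase substrate and luminescence imaging.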
Numbers stand for hits; - = inactive; ? = inconclusive; . = no result given; [ ] = another dose, or the depositor's remark. Sampled rows, rich in hits. Any-hit rate of the full collection: about 1.4%. Unless noted, calls come from the whole dose curve; as a rule, active = well fitted curve in the direction sought with a large enough effect; inconclusive = small, poorly fitted or top-dose-only effect, or another doubt; inactive = no such curve, though single readings can be large; an effect the other way counts as inactive or inconclusive.

SMILES	Integrin act MD	BCR signal inh	Nrf2 ARE act	IL-2 act	N370S GC mod	BRCA1 expr up
CCOc1ccc(C(=O)Nc2ccc(Cl)cn2)cc1Cl	-	?	-	-	-	6.3µM
Cc1cccc(-c2nnc(SCC(=O)N3CCCC3)o2)c1	-	?	-	-	-	7.1µM
Brc1ccc(-c2nnc(-c3cccnc3)o2)cc1	-	.	-	-	.	4.5µM
O=C(N/N=C/c1cccc([N+](=O)[O-])c1)c1ccc(Br)cc1	-	-	-	-	-	-
Cn1cc(Cl)c(/C(N)=N/OC(=O)c2ccccc2C(F)(F)F)n1	-	-	-	-	-	11µM
C(=C\c1ccccn1)/c1ccncc1	-	?	-	-	-	-
CCOc1cc(/C=C/C(=O)c2ccc(O)cc2)ccc1OCC(=O)N(C)C	-	?	?	-	-	-
Cc1ccsc1C(=O)OCC(=O)NC1CCS(=O)(=O)C1 (centres undefined)	-	-	-	-	-	-
COc1cc2cccc(OC)c(=O)c2c(O)c1OC	-	-	-	-	-	10µM
O=C(CCS(=O)(=O)c1ccc(Cl)cc1)Nc1nc(-c2cccnc2)cs1	-	-	-	-	-	-
CC(/C=C/C=C(C)/C=C/C(=O)O)=C\C=C\C=C(C)\C=C\C=C(C)\C=C\C(=O)O	.	.	.	.	-	.
N#Cc1sc(NCc2ccccn2)nc1Cl	-	?	-	-	-	-
Cc1nc2ccc(NC(=O)Cc3ccsc3)cc2s1	-	-	-	-	-	11.2µM
Cc1ccc(C(=O)CN2C(=O)C(C)Oc3ccccc32)cc1 (centres undefined)	-	-	-	-	-	11µM
O=c1[nH]c2ccccc2c2nc3ccccn3c12	-	?	-	-	-	-
O=[N+]([O-])c1ccc(/C=[N+](\[O-])[C@@H]2CCCC[C@@H]2/[N+]([O-])=C/c2ccc([N+](=O)[O-])o2)o1	-	-	10µM	-	-	-
CCOC(=O)c1cc(NC(=O)Nc2ccccn2)c(C)nc1C	-	?	-	-	-	-
Clc1ccc2oc(-c3ccccc3)cc(=NCCCN3CCOCC3)c2c1	-	-	13µM	-	-	-
Cc1nc2ccc(NC(=O)N3CCCCC3)cc2s1	-	-	-	-	-	11.2µM
CCN(C(=O)COC(=O)CCS(=O)(=O)c1ccc(C)cc1)C1CCS(=O)(=O)C1 (centres undefined)	-	-	-	-	-	-
CC(C)Cc1nnc(NC(=O)C23CC4CC(CC(C4)C2)C3)s1	-	-	-	-	-	-
O=C1OC(c2ccccc2)=C/C1=C\N1CCOCC1	-	-	-	-	-	?
CCSC1(SCC)N=C(N)C2(C#N)C(c3ccccc3)NC3=C(CCC3)C12C#N (centres undefined)	-	-	14.1µM	-	-	-
CSc1ccc(/C=C/C(=O)NC(=O)c2ccccc2O)cc1	-	?	-	-	-	13µM
COc1cc2c(cc1OC)CN(C(=O)c1ccc([N+](=O)[O-])o1)CC2	-	?	12.6µM	-	-	-
SMILES	Integrin act MD	BCR signal inh	Nrf2 ARE act	IL-2 act	N370S GC mod	BRCA1 expr up
COC(=O)c1c(-c2ccccc2)csc1N1C(=O)Nc2ccccc2N1O	-	-	-	-	-	7.94µM
NCCC(O)(P(=O)(O)O)P(=O)(O)O	.	.	.	.	-	.
CCOc1ccc(/C=C/c2cc[n+](C)c3ccccc23)cc1OCC	.	.	.	.	.	-
O=C(NCc1ccco1)c1c2c(nc3ccccc13)CCC2	-	?	-	-	-	-
COc1cc(OC)c(/C=C/c2cc3ccccc3c[n+]2C)c(OC)c1	.	.	.	.	.	-
COc1cc(C=O)ccc1OCCCOc1ccccc1[N+](=O)[O-]	-	-	-	-	-	7.1µM
